Results filed as inconclusive are left out. Calls of active or inactive are those of the source. Calls come from the whole dose curve; as a rule, active = well fitted cell-killing curve with a large enough effect; inconclusive = small, poorly fitted or top-dose-only effect; inactive = flat fitted curve, though single readings scatter.
assay: Cell Viability - LYMP2-012 (AID 982); details: LYMP2-012 lymphoblastoid cell viability qHTS; series mostly up to 92.2 µM; activity change, negative = cytotoxicity: at the top concentration;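 note: cellular ATP by luciferase luminescence where a drop means cytotoxicity; cells exposed to compound for one day before reading; 0% = DMSO only and full loss = 92 µM tetraoctylammonium bromide; nearly all actives have a fitted effect of over 55% in size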
Description: NIH Chemical Genomics Center [NCGC]
NIH Molecular Libraries Screening Centers Network [MLSCN]
National Institutes of Environmental Health Sciences [NIEHS]
National Toxicology Program [NTP]
We have developed a 1536-well cell-based assay for quantitative high throughput screening (qHTS) against a number of cell lines to determine in vitro cytotoxicity of small molecules. This particular assay uses a human lymphoblastoid cell line (LYMP2-012) purchased from Coriell Institute for Medical Research.
NCGC Assay Protocol Summary:
The CellTiter-Glo luminescent cell viability assay (Promega) is a homogeneous method to measure the number of viable cells in culture. The end point readout of this assay is based on quantitation of intracellular ATP, an indicator of metabolic activity, using the luciferase reaction. Luciferase catalyzes the oxidation of beetle Luciferin to oxyluciferin and light in the presence of ATP. The luminescent signal is proportional to amount of ATP present.
Using the CellTiter-Glo luminescent cell viability assay, the amount of cellular ATP was measured in the lymphoblastoid cell line with complete culture medium following compound treatment for 24 hours. The assay was performed in opaque white Kalypsys 1536-well plates. In the screen, tetraoctylammonium bromide was used as positive control. Library compounds were measured for their ability to cause acute toxicity in the cell line, as reflected by a decrease in intracellular ATP levels, in a concentration-dependent manner. […] AC50 values were determined from concentration-response data modeled with the standard Hill equation.
qHTS protocol for CellTiter Glo lymphoblastoid cellular assay
[Step] [Parameter] [Value] [Description]
1. Reagent; 5 uL; 2500 lymphoblastoid cells/well
2. Time; 5 hr; 37 C incubation
4. Controls; 23 nL; Tetraoctylammonium bromide 6.4pM to 92 uM
5. Time; 24 hr; 37 C incubation
6. Reagent; 5 uL; CellTiter Glo reagent
7. Time; 30 min; Room Temperature
8. Detection; Luminescence; Viewlux plate reader
Keywords: cell viability, cytotoxicity, lymphoblastoid cell line, luminescence, NTPHTS, NTPHTS_NCGC, NIEHS, DSSTox, MLSMR, MLSCN, NIH Roadmap, qHTS, NCGC

| Compound | activity change, negative = cytotoxicity |
| --- | --- |
| C[C@@H]1CC2(OC3C[C@@]4(C)C5=CC[C@H]6C(C)(C)C(O[C@@H]7OC[C@@H](O)[C@H](O)[C@H]7O)CC[C@@]67C[C@@]57CC[C@]4(C)C31)OC(O)C1(C)OC21 (stereo not given in full) | -19.4% (inactive) |
| COc1cccc(N)c1 | 7.13% (inactive) |
| C=CCCCC | 5.23% (inactive) |
| CCCCCCCCC/C=C/CC1CC(=O)OC1=O (stereo not given) | 4.05% (inactive) |
| Nc1cc(S(=O)(=O)O)ccc1O | -10.7% (inactive) |
| CCCC(Cl)CCCC(Cl)CCC(Cl)CCC(Cl)CCC(Cl)CCCC(Cl)CCC (stereo not given) | -12.2% (inactive) |
| Cc1cccc(C)c1O | -9% (inactive) |
| CCCCCCC=O | -12.5% (inactive) |
| COC(=O)c1ccccc1 | -5.16% (inactive) |
| CCOC(C)(C)C | -3.65% (inactive) |
| CCCCCCCCN | -5.71% (inactive) |
| C=C(C)C(N)=O | 3.98% (inactive) |
| c1ccc(Oc2ccccc2)cc1 | 8.08% (inactive) |
| Cc1ccc(C)c(N)c1 | -18.3% (inactive) |
| CCC(C)(C)C | -1.01% (inactive) |
| C=CCCCCCCC=C | 0.208% (inactive) |
| CCC(C)O (stereo not given) | -5.01% (inactive) |
| O=[N+]([O-])c1cccc(Cl)c1 | -11.6% (inactive) |
| CCN(Cc1ccccc1)c1ccccc1 | -4.25% (inactive) |
| [O-]/[N+](=N\O)c1ccccc1 | -5.95% (inactive) |

| Compound | activity change, negative = cytotoxicity |
| --- | --- |
| COc1ccc(N)c(OC)c1 | -3.07% (inactive) |
| CCCCCCCN | -4.61% (inactive) |
| C=Cc1ccccc1C=C | -3.59% (inactive) |
| Cc1cscn1 | -9.37% (inactive) |
| Cc1ccc(CO)cc1 | -5.51% (inactive) |
| N#CCc1ccccc1[N+](=O)[O-] | 14.3% (inactive) |
| CC(C)(O)C(=O)O | -10.1% (inactive) |
| O=C(O)CNC(=O)c1ccc(CO)o1 | -8.06% (inactive) |
| CCCCC(C=O)CC (stereo not given) | 10.8% (inactive) |
| Nc1ccc(F)cc1F | -18.7% (inactive) |
| FC(F)(F)c1cccc(Cl)c1 | 1.79% (inactive) |
| O=P(O)(OCc1ccccc1)OCc1ccccc1 | 4.54% (inactive) |
| O=C1NC(=O)c2cc([N+](=O)[O-])ccc21 | 5.02% (inactive) |
| CCNc1ccccc1 | 7% (inactive) |
| Cc1ccc(C)o1 | 6.65% (inactive) |
| O=C(O)c1cccc(Cl)c1Cl | -7.18% (inactive) |
| O=[N+]([O-])c1cc(C(F)(F)F)ccc1Cl | -2.04% (inactive) |
| CC(C)N=C=NC(C)C | -4.09% (inactive) |
| Cc1ccc(C(=O)O)cc1 | -0.644% (inactive) |
| Cc1ccc(C#N)cc1 | -5.36% (inactive) |
